Holding throughout (test): PBM binding z-score (relative to random genomic background probes); higher = stronger binding; sequences stand for … in GC…GCGATTGACAGCGTAGAATGAAGG
In assay [1] the test system is RARb homodimer (NR concentration 270 nM). A digest of the protocol: (§1)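 Binding z-scores take random background probes as their reference. They come from custom Agilent 4×180K protein-binding microarrays incubated 1 h with ligand-free nuclear receptor dimers, with antibodies against each partner (one per run) detecting binding. Scanned fluorescence was regression-normalized.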

Assay [2] relates to RARg:RXRa (NR concentration 270 nM, RXRa partner concentration 90 nM). In outline: as §1
Assay [3] relates to RARg homodimer (NR concentration 270 nM). A digest of the protocol:
as §1

In assay [4] the test system is RXRa DBDmut IVT, anti-RXR (DBD mutation: RXRa K156A/R161A, NR concentration 90 nM). In outline:
as §1

Assay [5] deals with RXRa homodimer (NR concentration 180 nM). In outline:
as §1

The subject of assay [6] is THRa:RXRa (NR concentration 90 nM, RXRa partner concentration 90 nM). In outline:
as §1

For assay [7], the system named is THRa homodimer (NR concentration 90 nM). In outline: as §1
Assay [8] relates to VDR homodimer (NR concentration 270 nM). In outline: as §1

Consider TAGCCTAGGTCAGATCTGGCCAGTATACGCTATA, for which the PBM binding z-score was 1.82 in assay [1]; 2.73 in assay [2]; 3.49 in assay [3]; -0.24 in assay [4]; 1.3 in assay [5]; 2.57 in assay [6]. The PBM binding z-score in assay [7] was -0.423; in assay [8] it was -0.751.

In the case of CTGGAAAGGTCGGTTGAGGTGAGTATACGGATAA, the PBM binding z-score in assay [1] was determined as 2.18; in assay [2], 2.53; in assay [3], 2.93; in assay [4] it was 1.05; in assay [5] it was 2.18; in assay [6], 4.88. Moreover, the PBM binding z-score amounted to 1.56 in assay [7] and 0.437 in assay [8].

For the sequence CCTGCTGGGCCACGAAAGGTCATTGATTCAGTGA, the PBM binding z-score in assay [1] is 4.56; in assay [2], 4.89; in assay [3], 4.55; in assay [4] it was 0.711; in assay [5] it was 5.39; in assay [6], 3.87. For the same sequence, the PBM binding z-score was found to be 0.572 in assay [7] and 2.37 in assay [8].

Regarding ACAGACAGGTGATGAAGGTAACTCACGCTATCAT, the PBM binding z-score in assay [1] was 0.275; in assay [2], 0.28; in assay [3] it was 0.546; in assay [4], -0.0205; in assay [5], 0.483; in assay [6], 0.491. Further, the PBM binding z-score in assay [7] was -0.113; in assay [8], 0.0793.

Take CGTCCAAGGTCAGCAGGTCGGTGAAAGCGACGTG: the PBM binding z-score in assay [1] turned out to be 4.14; in assay [2], 5.49; in assay [3] it was 6.04; in assay [4], 2.37; in assay [5] it was 4.37; in assay [6], 3.57. The results for the PBM binding z-score in assay [7] and in assay [8] were 1.92 and 1.3, respectively.

Consider TAGCCTTGGTCATTCAGGGGCCAGTATAGAAAGC, for which the PBM binding z-score in assay [1] was 1.09; in assay [2], 2.02; in assay [3] it was 0.792; in assay [4], -0.76; in assay [5], 0.416; in assay [6], 0.75. The figures for the PBM binding z-score in assay [7] and in assay [8] were -0.852 and -0.456, respectively.

Consider ACTATTAGTTGACTTAGGGCAACCTATACGACGC, for which the PBM binding z-score in assay [1] amounted to 0.929; in assay [2], 0.744; in assay [3] it was 1.05; in assay [4] it was 0.811; in assay [5], 0.654; in assay [6], 1.72. Further, the PBM binding z-score in assay [7] came to 0.279; in assay [8], 0.34.

The values above are taken from the supplement of paper PMC6555819.
